Reference: PubChem BioAssay
Where “and” joins values, the source holds several entries; their conditions need not be identical. Identical values can stand only once. Calls of active or inactive are those of the source.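 The calls were made as follows, unless noted: active = thallium flux through the channel raised or lowered by more than 3 SD from vehicle-only wells, actives on both sides; inactive = the rest.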

Experiments:
[1] = P. berghei load reduction in hepatocytes – cell-based, HepG2, luciferase luminescence, HepG2 viability, primary screen (AID 624349; in the data active = parasite load remaining mostly below about 12%, no sharp cut-off; inactive = mostly above about 10%;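 also: 100% = mean of DMSO negative control wells on the same plate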); details: P. berghei liver stage in HepG2, luciferase luminescence, concentration not given here; parasite load remaining: stronger effect = lower value; viability: measured here: HepG2 viability without parasites
[2] = signal quenchers or enhancers, Cy5 substrate/SSB – biochemical, NIH Clinical Collection, E. coli SSB, artefact control for HCV NS3 helicase inhibitor project (AID 743268; call rule not given here); details: Cy5-oligo bound E. coli SSB, fluorescence interference
[3] = test system: Hepatitis C virus NS3 helicase; experiment: blockers of NS3h binding to DNA – biochemical, fluorescence polarization, NIH Clinical Collection, primary screen (AID 743270; call rule not given here); details: NS3 helicase binding to Cy5-dT15 DNA, stronger effect = higher value, concentration not given here
[4] = biological target: Single-stranded DNA-binding protein (Escherichia coli (strain K12)) (UniProt P0AGE0); experiment: SSB-ssDNA binding inhibitors – biochemical, fluorescence polarization, NIH Clinical Collection, counter-screen for HCV NS3 helicase inhibitor project (AID 743271; in the data active = inhibition above about 28%); details: E. coli SSB-DNA binding, stronger effect = higher value, concentration not given here
[5] = compounds distorting NS3 helicase fluorescence signal – biochemical, NIH Clinical Collection, artefact control for HCV NS3 helicase inhibitor project (AID 743272; call rule not given here;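 also: HCV NS3 helicase with a Cy5 labelled single stranded DNA probe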); details: fluorescence interference counterscreen, HCV NS3 helicase assay; stronger effect = lower value
F380Y = experiment: BK channel mutant inhibitors and activators – cell-based, U2OS BacMam, thallium flux, beta subunits, selectivity assay, profiling panel (AID 1259406); details: U2OS BacMam BK variants, at 30 µM;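 also: initial slope of Thallos dye fluorescence rise after thallium is added; log ratio against the mean of 0.3% DMSO vehicle wells on the same plate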
F380Y/beta1 = experiment: as above; details: U2OS BacMam BK variants, at 30 µM
F380Y/beta2Delta = experiment: as above; details: U2OS BacMam BK variants, at 30 µM
F380Y/beta4 = experiment: as above; details: U2OS BacMam BK variants, at 30 µM
[6] = biological target: Calcium-activated potassium channel subunit alpha-1 (Homo sapiens) + Leucine-rich repeat-containing protein 26 (Homo sapiens) (UniProt Q12791+Q2I0M4); experiment: as above; details: U2OS BacMam BK variants, F380Y/Slo1WT/gamma1, at 30 µM
R275C = experiment: as above; details: U2OS BacMam BK variants, at 30 µM
R275C/beta1 = experiment: as above; details: U2OS BacMam BK variants, at 30 µM
R275C/beta2Delta = experiment: as above; details: U2OS BacMam BK variants, at 30 µM
R275C/Slo1WT/beta2 = experiment: as above; details: U2OS BacMam BK variants, at 30 µM
[7] = test system: Neuropilin-2 / VEGF-C interaction (human); experiment: small molecules blocking Neuropilin-2/VEGF-C interaction – biochemical, microplate binding format, z-score (AID 743281; call rule not given here); details: microplate NRP2/VEGF-C binding assay; stronger effect = lower value
[8] = modulation of C. elegans fzo-1 (AID 1259413; call rule not given here;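 also: fzo-1 mutant C. elegans worms in liquid wells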); details: C. elegans fzo-1 modulator screen, mean read-out; stronger effect = higher value
[9] = viability loss with induced miR-34 in A549 – imaging, A549 dox-inducible miR-34, nuclei and caspase counts, primary screen (AID 1347080;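 active = compounds whose cell count with miR-34 switched on is under 0.7 times the count with it off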); details: A549 miR-34 inducible, Hoechst nuclei count, 48 h
[10] = galactose survival enhancers in mitochondrial complex I cybrids – cell-based, galactose medium, ATP luminescence, primary screen (AID 1645843;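 active = z-score of at least 1.8 in each of two replicates, scored against plate mean and spread of sample wells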;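 also: positive z means more ATP and so rescue of galactose-driven cybrid death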); details: complex I mutant cybrid cells, 72 h, stronger effect = higher value
[11] = EMT-state selective cytotoxicity in co-culture – imaging, PC-3E GFP, TEM4-18 mCherry, primary screen (AID 1345086;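 active = compounds killing one labelled cell type while sparing the other, by normalised counts and ratio limits, not self-fluorescent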;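 as to all read-outs here: cells exposed to compound for 72 h before imaging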;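 as to red/green cell ratio (normalised): normalised mesenchymal count divided by normalised epithelial count so high means epithelial killing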); details: PC-3E GFP / TEM4-18 mCherry co-culture, imaging cell counts, at 1 µM; for red/green cell ratio (normalised): actives lie on both sides
[12] = test system: Aerobactin synthetase IucA (Klebsiella pneumoniae hvKP1); experiment: IucA enzyme inhibition, primary screen, biochemical, Spectrum library (AID 1346200; call rule not given here;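 also: 100% = wells without compound and 0% = wells lacking enzyme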); details: malachite green pyrophosphate, A620, at 8 µM, stronger effect = lower value
[13] = measured here: relative caspase fold change +Dox/-Dox
[14] = measured here: total cells with miR-34 induction, stronger effect = lower value
[15] = measured here: total cells without miR-34 induction
[16] = counts scaled to control wells, 1 = unselective
[17] = measured here: epithelial PC-3E GFP cell survival
[18] = measured here: mesenchymal TEM4-18 mCherry cell survival

Calcium-activated potassium channel subunit alpha-1 (Homo sapiens) + Leucine-rich repeat-containing protein 26 (Homo sapiens), sequence (Q2I0M4 whole entry, looked up, one chain of several): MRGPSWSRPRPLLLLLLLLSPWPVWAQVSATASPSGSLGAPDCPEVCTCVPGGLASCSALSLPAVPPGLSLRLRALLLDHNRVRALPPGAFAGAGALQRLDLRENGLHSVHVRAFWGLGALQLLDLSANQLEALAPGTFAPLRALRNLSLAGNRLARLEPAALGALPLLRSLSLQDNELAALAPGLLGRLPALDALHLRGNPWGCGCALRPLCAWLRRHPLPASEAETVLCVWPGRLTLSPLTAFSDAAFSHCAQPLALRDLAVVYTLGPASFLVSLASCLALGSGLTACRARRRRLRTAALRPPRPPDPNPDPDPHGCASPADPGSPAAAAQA

C[C@]12CC[C@H](O)CC1=CC[C@@H]1[C@@H]2CC[C@@]2(C)[C@H]1CC[C@]2(C)O
parasite load remaining [1]: 67.4% (inactive) | viability [1]: 70.8% | fluorescence ratio [2]: 1.04 (inactive) | inhibition [3]: -1.19% (inactive) | inhibition [4]: -4.72% (inactive) | fluorescence ratio [5]: 1.02 (inactive) | log fold change Tl+ flux (F380Y): 0.0283 (inactive) | log fold change Tl+ flux (F380Y/beta1): 0.0442 (inactive) | log fold change Tl+ flux (F380Y/beta2Delta): 0.0164 (inactive) | log fold change Tl+ flux (F380Y/beta4): 0.0285 (inactive) | log fold change Tl+ flux [6]: 0.0157 (inactive) | log fold change Tl+ flux (R275C): 0.0183 (inactive) | log fold change Tl+ flux (R275C/beta1): 0.0261 (inactive) | log fold change Tl+ flux (R275C/beta2Delta): -0.00697 (inactive) | log fold change Tl+ flux (R275C/Slo1WT/beta2): 0.057 (inactive)

CC(C)[C@]12O[C@H]1[C@@H]1O[C@]13[C@]1(O[C@H]1C[C@H]1C4=C(CC[C@@]13C)C(=O)OC4)[C@@H]2O
parasite load remaining [1]: 122% (inactive) | viability [1]: 67.7% | fluorescence ratio [2]: 1.04 (inactive) | inhibition [3]: -2.77% (inactive) | inhibition [4]: -6.26% (inactive) | fluorescence ratio [5]: 1.03 (inactive) | z-score [7]: 0.859 (inactive) | mean signal [8]: 159 (inactive) | fold change ([9]; stronger effect = lower value): 1.04 (inactive) | fold change [9, 13]: 1.51 | cell count [9, 14]: 1360 | cell count [9, 15]: 1300 | log fold change Tl+ flux (F380Y): -0.0264 (inactive) | log fold change Tl+ flux (F380Y/beta1): -0.0154 (inactive) | log fold change Tl+ flux (F380Y/beta2Delta): -0.0407 (inactive) | log fold change Tl+ flux (F380Y/beta4): 0.00828 (inactive) | log fold change Tl+ flux [6]: 0.0324 (inactive) | log fold change Tl+ flux (R275C): -0.0177 (inactive) | log fold change Tl+ flux (R275C/beta1): 0.0288 (inactive) | log fold change Tl+ flux (R275C/beta2Delta): 0.0395 (inactive) | log fold change Tl+ flux (R275C/Slo1WT/beta2): 0.00131 (inactive)

C=CCN1CC[C@]23c4c5ccc(O)c4O[C@H]2C(=O)CCC3(O)[C@H]1C5 (stereo partly drawn)
mean signal [8]: 247 (inactive)

Cc1ncc2n1-c1ccc(Cl)cc1C(c1ccccc1F)=NC2
parasite load remaining [1]: 105% (inactive) | viability [1]: 73.5% | fluorescence ratio [2]: 1.04 (inactive) | inhibition [3]: -1.98% (inactive) | inhibition [4]: -3.18% (inactive) | fluorescence ratio [5]: 1.02 (inactive) | z-score [7]: -0.669 (inactive) | mean signal [8]: 220 (inactive) | fold change ([9]; stronger effect = lower value): 1.08 (inactive) | fold change [9, 13]: 1.63 | cell count [9, 14]: 6900 | cell count [9, 15]: 6400 | z-score [10]: 0.59 (inactive) | log fold change Tl+ flux (F380Y): -0.403 (active) | log fold change Tl+ flux (F380Y/beta1): -0.386 (active) | log fold change Tl+ flux (F380Y/beta2Delta): -0.205 (active) | log fold change Tl+ flux (F380Y/beta4): -0.197 (active) | log fold change Tl+ flux [6]: -0.019 (inactive) | log fold change Tl+ flux (R275C): -0.0381 (inactive) | log fold change Tl+ flux (R275C/beta1): -0.128 (active) | log fold change Tl+ flux (R275C/beta2Delta): -0.00496 (inactive) | log fold change Tl+ flux (R275C/Slo1WT/beta2): 0.000117 (inactive)

CC[C@@H]1C=CC=CC[C@H](C)[C@@H](O)[C@@H](C)C(=O)[C@H](C)[C@@H](O)[C@H](C)C(=O)[C@H](C)[C@@H](O)[C@H](C)C=CC(=O)O[C@H]2[C@@H](C)[C@@H](CC1)O[C@@]1(CC[C@@H](C)[C@@H](C[C@H](C)O)O1)[C@@H]2C
parasite load remaining [1]: 1.55% (active) | viability [1]: 67.4% | fluorescence ratio [2]: 1.01 (inactive) | inhibition [3]: 4.36% (inactive) | inhibition [4]: 7.6% (inactive) | fluorescence ratio [5]: 0.98 (inactive) | log fold change Tl+ flux (F380Y): -0.509 (active) | log fold change Tl+ flux (F380Y/beta1): -0.604 (active) | log fold change Tl+ flux (F380Y/beta2Delta): -0.884 (active) | log fold change Tl+ flux (F380Y/beta4): -0.693 (active) | log fold change Tl+ flux [6]: -0.117 (active) | log fold change Tl+ flux (R275C): -0.133 (active) | log fold change Tl+ flux (R275C/beta1): 0.0227 (inactive) | log fold change Tl+ flux (R275C/beta2Delta): -0.0422 (inactive) | log fold change Tl+ flux (R275C/Slo1WT/beta2): -0.0132 (inactive)

C[C@]12CCC(=O)C=C1CC[C@@H]1[C@@H]2CC[C@@]2(C)[C@H]1CC[C@]2(C)O
parasite load remaining [1]: 82.1% (inactive) | viability [1]: 78% | fluorescence ratio [2]: 1.03 (inactive) | inhibition [3]: 0.4% (inactive) | inhibition [4]: -2.41% (inactive) | fluorescence ratio [5]: 0.97 (inactive) | log fold change Tl+ flux (F380Y): -0.0714 (inactive) | log fold change Tl+ flux (F380Y/beta1): 0.0212 (inactive) | log fold change Tl+ flux (F380Y/beta2Delta): -0.0632 (inactive) | log fold change Tl+ flux (F380Y/beta4): -0.105 (active) | log fold change Tl+ flux [6]: 0.0144 (inactive) | log fold change Tl+ flux (R275C): -0.0155 (inactive) | log fold change Tl+ flux (R275C/beta1): 0.014 (inactive) | log fold change Tl+ flux (R275C/beta2Delta): 0.0131 (inactive) | log fold change Tl+ flux (R275C/Slo1WT/beta2): -0.0244 (inactive)

Oc1ccc2c3c1OC1C(O)CC[C@@]4(O)[C@@H](C2)N(CC2CCC2)CC[C@]314 (stereo partly drawn)
parasite load remaining [1]: 133% (inactive) | viability [1]: 141% | fluorescence ratio [2]: 0.97 (inactive) | inhibition [3]: -1.98% (inactive) | inhibition [4]: 9.14% (inactive) | fluorescence ratio [5]: 0.88 (inactive)

N#Cc1cc(I)c(O)c(I)c1
red/green cell ratio (normalised) [11, 16]: 1.04 (inactive) | normalised cell number [11, 17]: 1.08 | normalised cell number [11, 18]: 1.12

CCC(C)[C@H]1O[C@]2(C=C[C@@H]1C)C[C@@H]1C[C@@H](C/C=C(\C)[C@@H](OC3C[C@H](OC)C(O[C@H]4C[C@H](OC)[C@@H](O)[C@H](C)O4)[C@H](C)O3)[C@@H](C)/C=C/C=C3\COC4[C@H](O)C(C)=C[C@@H](C(=O)O1)[C@]34O)O2 (stereo partly drawn)
red/green cell ratio (normalised) [11, 16]: 0.68 (inactive) | normalised cell number [11, 17]: 0.88 | normalised cell number [11, 18]: 0.6

O=[N+]([O-])c1ccc(CN2CCNCC2)cc1
red/green cell ratio (normalised) [11, 16]: 0.74 (inactive) | normalised cell number [11, 17]: 1.45 | normalised cell number [11, 18]: 1.07

CC1CC[C@]2(NC1)O[C@H]1CC3C4CC[C@H]5C[C@@H](O)CC[C@]5(C)C4CC[C@]3(C)[C@H]1[C@@H]2C (stereo partly drawn)
red/green cell ratio (normalised) [11, 16]: 0.81 (inactive) | normalised cell number [11, 17]: 1.1 | normalised cell number [11, 18]: 0.89 | activity remaining [12]: 96.8% (inactive)

C[C@]12CCC3C(CC[C@H]4C[C@@H](O)CC[C@]34C)C1CCC2=O (stereo partly drawn)
red/green cell ratio (normalised) [11]: 0.99 (inactive) | normalised cell number [11, 17]: 1.2 | normalised cell number [11, 18]: 1.19 | activity remaining [12]: 102% (inactive)

C=CCSSCC=C
red/green cell ratio (normalised) [11]: 1.09 (inactive) | normalised cell number [11, 17]: 0.87 | normalised cell number [11, 18]: 0.95 | activity remaining [12]: 94.6% (inactive)

CCCN1CCC[C@@H]2Cc3[nH]ncc3C[C@H]21
parasite load remaining [1]: 75.7% (inactive) and 34.7% (inactive) | viability [1]: 68.7% and 143% | red/green cell ratio (normalised) [11]: 1.24 (inactive) | normalised cell number [11, 17]: 0.89 | normalised cell number [11, 18]: 1.1

CCC(C)C(=O)O[C@@H]1C[C@@]2(C)[C@H](c3ccoc3)OC(=O)CC23OC2(C)O[C@]14C1(C)[C@@H](CC(=O)OC)C5(C)CC1(O)[C@](O)(C5OC(=O)C1(C)OC1C)[C@@H](OC(C)=O)[C@]34O2 (stereo partly drawn)
red/green cell ratio (normalised) [11, 16]: 1.2 (inactive) | normalised cell number [11, 17]: 0.97 | normalised cell number [11, 18]: 1.16

COc1cc([C@@H]2c3cc4c(cc3[C@H](OC(C)=O)C3COC(=O)[C@H]32)OCO4)cc(OC)c1OC (stereo partly drawn)
red/green cell ratio (normalised) [11, 16]: 1.07 (inactive) | normalised cell number [11, 17]: 0.19 | normalised cell number [11, 18]: 0.2

C=Cc1cc(OC)c2c(c1)c(=O)oc1c2cc(OC)c2c(O)ccc([C@@H]3O[C@@H](C)[C@H](OC(C)=O)[C@H](N(C)C)[C@H]3O)c21
red/green cell ratio (normalised) [11, 16]: 0.75 (inactive) | normalised cell number [11, 17]: 0.41 | normalised cell number [11, 18]: 0.31

C[C@@H]1[C@H](O)[C@@H](C)/C=C/C=C/CC/C=C/C=C/C=C/C=C/[C@H](OC2O[C@H](C)[C@@H](O)[C@H](N)[C@@H]2O)C[C@@H]2O[C@](O)(C[C@@H](O)[C@H](O)CC[C@@H](O)C[C@@H](O)C[C@@H](O)CC(=O)O[C@H]1C)C[C@H](O)[C@H]2C(=O)O (stereo partly drawn)
red/green cell ratio (normalised) [11, 16]: 0.86 (inactive) | normalised cell number [11, 17]: 1.27 | normalised cell number [11, 18]: 1.09
